Compounds with a hit are over-represented: about 27% of the library has one in this group of screens.
CYP2C9 act: CYP2C9 (human) activation; activation factor at 5 µM; P11712; hit rate 1.4% among 96,000; recombinant CYP2C9, luciferin-H conversion, luminescence; hits give high values; factor 1 = untreated enzyme, 0 = blocked;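 active = activation factor of 2 or more for CYP2C9 at a 5 µM dose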;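 note: 0 = sulfaphenazole-blocked wells and 1 = vehicle-only wells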
CYP2C19 act: cytochrome P450 2C19 (human) activation | P33261 | activation factor at 5 µM | 96,000 tested, under 10 active | AID 1025 | recombinant CYP2C19, luciferin-H EGE luminescence; hits give high values; 0 = fully inhibited enzyme, 1 = untreated enzyme;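 active = activation factor of at least 2 at 5 µM in the primary screen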;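 note: 0 = wells with 2.5 mM tranylcypromine and 1 = vehicle-only wells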
Cav3 T inh: blocks human Cav3.2 T-type calcium channel. O95180. Cav3.2-expressing cells, Fluo-4 calcium fluorescence FDSS; hits give low values. B-score at 10 µM. hit rate 4% among 100,000;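 active = single-dose well whose peak fluorescence ratio is a statistical outlier from its plate by either plate-standardised score or position-corrected B-score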
PTK2B oligo ant: antagonists of human Pyk2 oligomerization | Q14289 | Q293 cells, Pyk2 FERM NanoBiT luminescence; hits give low values | z-score (the deposit names both 25 µM and 10 µM) | hit rate 0.83% among 99,000 | AID 1347419;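 active = Z-score of -3 or lower, scaled per plate to the spread of control and sample wells; inactive = z-score above -3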;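 note: negative z-score means lost luminescence so less FERM oligomerization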
Target sequence (Q14289 whole entry, looked up): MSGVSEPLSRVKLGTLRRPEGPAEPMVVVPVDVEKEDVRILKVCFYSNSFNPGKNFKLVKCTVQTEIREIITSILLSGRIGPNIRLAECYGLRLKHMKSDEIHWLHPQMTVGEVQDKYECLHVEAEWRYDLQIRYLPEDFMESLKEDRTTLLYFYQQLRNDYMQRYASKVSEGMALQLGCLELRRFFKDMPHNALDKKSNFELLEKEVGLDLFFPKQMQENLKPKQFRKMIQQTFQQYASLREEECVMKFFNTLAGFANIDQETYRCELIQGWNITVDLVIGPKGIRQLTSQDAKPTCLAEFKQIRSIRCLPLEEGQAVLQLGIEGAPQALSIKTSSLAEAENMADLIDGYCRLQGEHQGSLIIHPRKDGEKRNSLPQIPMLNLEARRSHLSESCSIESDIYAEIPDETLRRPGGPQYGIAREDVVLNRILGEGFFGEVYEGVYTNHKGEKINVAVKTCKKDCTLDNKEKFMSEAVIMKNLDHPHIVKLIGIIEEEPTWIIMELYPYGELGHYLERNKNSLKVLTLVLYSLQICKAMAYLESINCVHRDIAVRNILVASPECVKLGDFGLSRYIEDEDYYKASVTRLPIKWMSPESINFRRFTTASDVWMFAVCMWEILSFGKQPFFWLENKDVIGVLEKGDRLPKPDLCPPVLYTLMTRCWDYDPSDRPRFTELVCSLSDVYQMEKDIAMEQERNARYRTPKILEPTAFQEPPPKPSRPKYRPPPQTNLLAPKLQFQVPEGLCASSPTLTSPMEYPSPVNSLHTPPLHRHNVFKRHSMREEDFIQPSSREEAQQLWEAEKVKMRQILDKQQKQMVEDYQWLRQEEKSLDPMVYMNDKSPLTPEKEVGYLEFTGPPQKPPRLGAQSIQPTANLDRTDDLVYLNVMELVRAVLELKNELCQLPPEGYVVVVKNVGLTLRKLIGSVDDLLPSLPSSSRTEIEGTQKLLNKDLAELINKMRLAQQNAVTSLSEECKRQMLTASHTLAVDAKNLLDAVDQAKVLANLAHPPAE
CYP2C9 inhib: blocks human cytochrome P450 2C9. hit rate 20% among 96,000. inhibition, % at 5 µM. CYP2C9 Supersomes, luciferin-H conversion, luminescence. P11712;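 active = blocking of liver enzyme CYP2C9 beyond about 50% at 5 µM, limit read from the data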
CYP2C19 inh: blocks human cytochrome P450 2C19; AID 778; hit rate 21% among 96,000; CYP2C19 Supersomes, luciferin-H EGE luminescence, 30 min; inhibition, % at 5 µM;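 active = CYP2C19 inhibition above a set limit at 5 µM in the primary screen, cut at about 50% in these data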;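 note: plate controls were negative control wells for no effect and 2.5 mM tranylcypromine positive control for full effect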
The depositor's hits bear a star; nt = no result shown.

SMILES	CYP2C9 act	CYP2C19 act	Cav3 T inh	PTK2B oligo ant	CYP2C9 inhib	CYP2C19 inh
CCCNC(=O)NC(=O)CSc1nnc(-c2ccncc2)n1CC	0.7	0.1	0.52	0.31	28	95*
COCn1c(-c2ccc(OC)c(OC)c2)nc2ccccc21	0.9	0.8	-0.12	0.31	5	18
Cc1ccc(NC(=O)c2cc([N+](=O)[O-])ccc2NCc2cccnc2)cc1Cl	0.1	0.2	-1.6	-3.7*	92*	85*
Cc1ccc(O)c(-c2cc(C(F)(F)F)[nH]n2)c1	0.8	0.8	-0.047	-2.3	25	21
COC1=CC(=O)C(O)=C(CCCCCCC/C=C/CCCCCCCC2=C(O)C(=O)C=C(OC)C2=O)C1=O	nt	nt	-5.2*	nt	nt	nt
O=C(Cn1cc2c(n1)CCCCC2)NCc1ccccn1	1.2	0.6	0.061	nt	-16	39
CCCc1cc(=O)[nH]c(SCC(=O)NC(=O)c2ccccc2)n1	0.8	1	-0.25	-0.37	22	1
COc1cccc(CNc2cccc3cccnc23)c1O	2.2*	0.2	-2.7	-0.53	-123	81*
O=C(NCc1ccccc1C(F)(F)F)C1CC(c2cccc(F)c2)=NO1 (stereo not drawn)	nt	nt	-0.46	nt	nt	nt
O=S(=O)(Nc1nc2ccccc2nc1NCCN1CCOCC1)c1cccc(Cl)c1	0	1	-1.3	-0.04	98*	0
CCCCN(C(=O)NC(=O)Nc1ccccc1C)S(C)(=O)=O	0.5	0.7	-1.2	0.15	53*	27
CC1(C)Cc2c(C#N)c(NCc3ccco3)nc(-c3ccco3)c2CO1	0.8	1	-0.75	-0.06	19	-3
Cc1cc(S(=O)(=O)NCCN(C)C)c(C)s1	0.9	1	0.76	0.01	6	-2
CCOC(=O)C1CCCN(C(=O)Nc2cccc(Cl)c2)C1 (stereo not drawn)	0.6	0.4	-1.6	0.39	40	60*
COc1ccc(CCNS(=O)(=O)c2ccc3c(c2)n(C)c(=O)c(=O)n3C)cc1OC	1.1	1	0.13	nt	-8	3
Cc1c(C)n(CC(O)CN2CCCCCC2)c2ccccc12 (stereo not drawn)	1	0.3	0.97	1.4	4	72*
Cc1ccc(CNc2ncnc3cc(Cl)ccc23)o1	0.5	0.3	0.39	1.1	54*	67*
CN1CCCN(C(=O)Cc2c(Cl)cccc2Cl)c2nc3ccccc3nc21	0.8	0.8	-3.5	-0.23	17	18
CCOC(=O)c1cccc(NC(=O)c2cccs2)c1	0.4	0.5	0.28	-0.36	63*	49
Cc1cc(N)n(-c2ccccc2)n1	1.1	1	nt	-0.35	-8	-4
CCOC(=O)c1oc2ccccc2c1NC(=O)c1ccc(Cl)s1	1	1.1	-1.4	nt	2	-7
Cn1c(=O)c2sccc2n2c(CCCC(=O)NCc3ccc4c(c3)OCO4)nnc12	0.9	0.2	-0.18	0.81	6	77*
CCN(Cc1ccccc1)C(=O)Cn1cc2c(n1)CCCC2	1	0.8	0.44	nt	1	23
Fc1ccccc1CSc1nnc(-c2ccccc2)o1	0.2	0.1	-1.1	-0.5	77*	87*
CCOC(=O)C1C(=O)CC(C)(O)C(C(=O)OCC)C1c1ccc(N(CC)CC)cc1 (stereo not drawn)	nt	nt	-0.87	-0.11	nt	nt
SMILES	CYP2C9 act	CYP2C19 act	Cav3 T inh	PTK2B oligo ant	CYP2C9 inhib	CYP2C19 inh
CCOC(=O)C1CCCN(C(=O)c2ccccc2NC(C)=O)C1 (stereo not drawn)	1	1	-0.87	0.71	-4	1
Cc1ccc(C(=O)NC(C)CCc2ccccc2)cc1[N+](=O)[O-] (stereo not drawn)	0.7	0.6	-1.2	1.4	28	37
O=C(Nc1ccc2c(c1)OCO2)C(c1ccccc1)N1CCC2(CC1)OCCO2 (stereo not drawn)	0.2	0.1	0.91	-0.02	79*	90*
COc1cc(/C=N/NC(=O)c2ccoc2C)cc(OC)c1OC	nt	nt	-0.52	-0.16	nt	nt
CC(C)OC(=O)CC(=O)CSc1nc2c(cc1C#N)CCCCCC2	0.4	0.5	-1.4	-0.85	63*	47
CCOC(=O)c1ccc(Nc2nc(-c3cccnc3)nc3ccccc23)cc1	0.2	0.3	0.0093	-3.5*	79*	66*
CN1CCN(C(=S)NC(=O)/C=C/c2cccc3ccccc23)CC1	3*	0.6	-0.021	0.23	-201	39

From PubChem
